Each structure is given as a SMILES string.

Common to all, as to assay type: functional
For experiment [1], the system named is Plasmodium falciparum. Put plainly: GSK_TCMDC: Inhibition of Plasmodium falciparum 3D7 in whole red blood cells, using parasite LDH activity as an index of growth. Test compounds present at 2uM.
In experiment [2] the test system is Plasmodium falciparum. Kind of experiment: GSK_TCMDC: Inhibition of Plasmodium falciparum Dd2 in whole red blood cells, using parasite LDH activity as an index of growth. Test compounds present at 2uM.
The test system of a further experiment is HepG2. Kind of experiment: GSK_TCMDC: Percent inhibition of human HepG2 cell line. Test compounds present at 10uM.

Turning to `CN(C)CCCNc1nccc(N(C)c2ccc(NC(=O)Nc3cc(C(F)(F)F)ccc3F)cc2)n1.O=C(O)C(F)(F)F`, the figures for the Inhibition in the experiment on Plasmodium falciparum [1], with Plasmodium falciparum [2] and with HepG2 were 93%, 25% and 97%, respectively.

Turning to `CC1CN(c2cnn(Cc3cccc(NC(=O)Nc4ccc(F)cc4[N+](=O)[O-])c3)c(=O)c2Cl)CC(C)N1.O=C(O)C(F)(F)F` (configuration not stated), the Inhibition (usually the change of the read-out against control, counted positive when it falls) in the experiment on Plasmodium falciparum [1] was determined as 91%; with Plasmodium falciparum [2], 13%; in the experiment with HepG2 it was 7%.

Take `O=C(C1CCCCC1)N1CCOC(CCN2CCC(c3ccccc3)CC2)(c2ccc(Cl)c(Cl)c2)C1` (configuration not stated): the Inhibition with Plasmodium falciparum [1] stood at 92%; in the experiment on Plasmodium falciparum [2], 86%; with HepG2, 6%.

Regarding `CC(C)CC(=O)N(Cc1ccc(-c2ccc(CNC3Cc4ccccc4C3)cc2)cc1)C1CCNCC1.O=C(O)C(F)(F)F`, the Inhibition in the experiment on Plasmodium falciparum [1] came to 85%; with Plasmodium falciparum [2], 65%; in the experiment on HepG2, 20%.

`COc1ccc2nccc([C@@H](O)CNCCCN(C)CCOc3cc(F)cc(F)c3)c2c1.O=C(O)C(=O)O`: the Inhibition was determined as 99% with Plasmodium falciparum [1], 58% with Plasmodium falciparum [2] and 11% in the experiment on HepG2.

`CN=C(S)NN=C(C)c1ccccn1`: the Inhibition is on record as 98% with Plasmodium falciparum [1], 99% in the experiment with Plasmodium falciparum [2] and 64% in the experiment on HepG2.

In the case of `Cn1nccc1C(=O)NCCNCc1ccc(-c2ccc(-c3nc4cc(F)ccc4[nH]3)cc2)cc1.O=C(O)C(F)(F)F`, the values for the Inhibition in the experiment with Plasmodium falciparum [1], in the experiment on Plasmodium falciparum [2] and with HepG2 were 100%, 98% and 28%, respectively.

Consider `COc1cc(NC2CCCC(NCc3cn(S(=O)(=O)c4ccccc4)c4ccccc34)C2)nc2ccccc12` (configuration not stated), for which the figures for the Inhibition in the experiment with Plasmodium falciparum [1], in the experiment with Plasmodium falciparum [2] and with HepG2 were 100%, 61% and 4%, respectively.

`Cc1cnn(-c2cccc(C(=O)NC3CCC(CCN4CCc5ccc(C#N)cc5CC4)CC3)c2)c1.Cl` (configuration not stated): the Inhibition in the experiment on Plasmodium falciparum [1] is on record as 94%; with Plasmodium falciparum [2], 48%; with HepG2, 24%.

Regarding `Fc1ccc(NC(=S)NCCc2ccccc2)cc1`, the Inhibition was 99% in the experiment on Plasmodium falciparum [1], 0% with Plasmodium falciparum [2] and 0% in the experiment on HepG2.

Turning to `CC(=O)N(C)c1cccc(C(=O)Nc2cccc(-c3cccc(-c4nc5cccc(C)c5[nH]4)c3)c2)c1`, the Inhibition with Plasmodium falciparum [1] is 89%; with Plasmodium falciparum [2] it was 41%; with HepG2, 15%.

On to `C[C@@H](N/C(=N\c1ccc(-c2ccccc2)cc1)Nc1ccc(C#N)cc1O)c1ccc(Br)cc1`, for which the Inhibition with Plasmodium falciparum [1] stood at 99%; with Plasmodium falciparum [2] it was 95%; with HepG2, 9%.

`N=C(NCCCCCCNC(=N)NC(=N)c1ccc(Cl)cc1)NC(=N)c1ccc(Cl)cc1`: the Inhibition is recorded as 98% with Plasmodium falciparum [1], 99% in the experiment with Plasmodium falciparum [2] and 10% in the experiment with HepG2.

For the molecule `c1ccc(Oc2ccc(Nc3ccnc4cc(-c5csc(CN6CCCCC6)n5)ccc34)cc2)nc1`, the Inhibition in the experiment with Plasmodium falciparum [1] came out at 100%; with Plasmodium falciparum [2] it was 95%; in the experiment on HepG2, 22%.

For `Cc1ccccc1C1CCN(C2CCC(NC(=O)/C=C/c3c[nH]c4ccccc34)CC2)CC1` (configuration not stated), the Inhibition worked out at 100% in the experiment with Plasmodium falciparum [1], 51% in the experiment with Plasmodium falciparum [2] and 30% in the experiment with HepG2.

On to `Cc1noc(C)c1-c1cccc(CNCc2cccc(-c3cccc(-c4nc5cc(C(F)(F)F)ccc5[nH]4)c3)c2)c1.O=C(O)C(F)(F)F`, for which the figures for the Inhibition in the experiment on Plasmodium falciparum [1], in the experiment with Plasmodium falciparum [2] and with HepG2 were 100%, 95% and 18%, respectively.

With `COc1ccc2nccc([C@@H](O)CN3CCC(NCc4cc5cccc(OC)c5o4)CC3)c2c1.O=C(O)C(=O)O`, the results for the Inhibition in the experiment on Plasmodium falciparum [1], in the experiment on Plasmodium falciparum [2] and in the experiment with HepG2 were 99%, 81% and 10%, respectively.

For `CN(C)c1ccc(-c2nc3cc(N)ccc3[nH]2)cc1`, the Inhibition in the experiment on Plasmodium falciparum [1] stood at 100%; with Plasmodium falciparum [2] it was 97%; with HepG2, 1%.

`O=C(O)C(F)(F)F.O=[N+]([O-])c1ccc(Oc2ccccc2CNCC2CCN(CC3CCCCC3)CC2)cc1`: the Inhibition in the experiment with Plasmodium falciparum [1] is listed as 89%; in the experiment on Plasmodium falciparum [2], 28%; in the experiment with HepG2, 40%.

On to `COCc1cc(C)nc2sc(C(=O)Nc3cc(C(C)(C)C)ccc3O)c(N)c12`, for which the Inhibition with Plasmodium falciparum [1] is on record as 85%; with Plasmodium falciparum [2] it was 57%; with HepG2 it was 0%.

In the case of `Cc1cccc(/C=C/C(=O)NC2CCC(N3CCC(c4ccccc4C)CC3)CC2)c1` (configuration not stated), the Inhibition in the experiment on Plasmodium falciparum [1] came to 92%; in the experiment with Plasmodium falciparum [2] it was 20%; in the experiment on HepG2 it was 67%.

On to `O=C(/C=C/c1ccc(Cl)c(Cl)c1)NCCCCCN1CCC(NC(=O)Nc2cccc(Cl)c2)CC1`, for which the Inhibition in the experiment with Plasmodium falciparum [1] is 100%; with Plasmodium falciparum [2] it was 13%; in the experiment with HepG2 it was 52%.

In the case of `COc1c(C2CCN(CCCCNC(=O)c3ccc(-c4ccc(Cl)cc4)c(OCCN(C)C)c3)CC2)ccc2c1CCCC2`, the Inhibition in the experiment on Plasmodium falciparum [1] came out at 100%; in the experiment with Plasmodium falciparum [2] it was 86%; in the experiment on HepG2 it was 100%.

Take `Cc1cc(Cl)c(S(=O)(=O)N(C)c2ccccc2)cc1OCC(=O)NC1CCCCC1`: the Inhibition in the experiment on Plasmodium falciparum [1] was 99%; with Plasmodium falciparum [2] it was 94%; in the experiment with HepG2 it was 3%.

As for `COc1ccccc1C1CN(Cc2coc3ccccc3c2=O)Cc2ccccc2O1` (configuration not stated), the Inhibition with Plasmodium falciparum [1] is given as 87%; in the experiment with Plasmodium falciparum [2], 61%; with HepG2, 4%.

Consider `Cl.OC(c1ccccc1)C1CN(CCC2CC3CCC2C3)CCC1(O)c1ccccc1` (configuration not stated), for which the figures for the Inhibition with Plasmodium falciparum [1], with Plasmodium falciparum [2] and in the experiment with HepG2 were 97%, 99% and 0%, respectively.

As to `O=C(O)C(F)(F)F.c1cc(CN2CCN(c3ccncc3)CC2)cc(-c2ccc(-c3nc4ccccc4[nH]3)s2)c1`, the Inhibition was determined as 100% in the experiment with Plasmodium falciparum [1], 100% in the experiment on Plasmodium falciparum [2] and 59% in the experiment with HepG2.

As for `CC1CCCCN1Cc1cccc(-c2c[nH]c3nc(NC4CCCC4)ncc23)c1.O=C(O)C(F)(F)F` (configuration not stated), the Inhibition in the experiment on Plasmodium falciparum [1] is reported as 93%; in the experiment with Plasmodium falciparum [2], 14%; with HepG2 it was 0%.

On to `COc1ccc2nccc([C@@H](O)CN3CCC(NCc4cc5cc([N+](=O)[O-])ccc5[nH]4)CC3)c2c1.O=C(O)C(=O)O`, for which the results for the Inhibition with Plasmodium falciparum [1], with Plasmodium falciparum [2] and in the experiment on HepG2 were 99%, 57% and 29%, respectively.
